This is an account of results in PubChem BioAssay (Tox21).

Records with an inconclusive call do not appear. Entries that show only a call come without a potency. Values without a mark were called inactive. Calls of active or inactive are those of the source. Calls come from the whole dose curve; as a rule, active = well fitted cell-killing curve with a large enough effect in the repeat runs; inconclusive = weak or mixed curves, or effect the other way; inactive = flat fitted curve, though single readings scatter.

A short description of this test: qHTS assay to identify small molecule agonists of the constitutive androstane receptor (CAR) signaling pathway - cell viability counter screen (AID 1224836). Note: nearly all actives have a fitted effect of over 45% in size. The following applies: HepG2-CYP2B6-hCAR viability, CellTiter-Fluor, 23 h, PK11195 added to every well; series mostly up to 92.4 µM. An excerpt:
U.S. Tox21 Program National Center for Advancing Translational Sciences [NCATS] NIH Chemical Genomics Center [NCGC] U.S. Environmental Protection Agency [EPA] National Institutes of Environmental Health Sciences [NIEHS] National Toxicology Program [NTP] U.S. Food and Drug Administration [FDA] Tox21 Assay Overview: The constitutive androstane receptor (CAR) is a nuclear receptor which regulates multiple drug metabolizing enzymes (DMEs) and transporters. Activating CAR will generally increase the transcription and subsequent translation of CYP2B6 and CYP3A4. These two DMEs represent about 50% of the drug metabolizing potential in the body. […] Recently, there have also been studies performed indicating CARs role in energy metabolism and cancer therapy. Therefore, inducing CARs activity could have a potential effect on diabetes and cancer. Identifying environmental toxins and compounds which modulate CAR, through the use of the Tox21 10K compound collection, will be an important step in determining the toxicity and potential therapeutic effects these factors will have on the human body. To differentiate true CAR agonists from cytotoxic substances, the assay is multiplexed with a cell viability assay.
Tox21 Assay Protocol Summary: A double-stable (hCAR and CYP2B6-2.2kb) transfected cell line, derived from human hepatoma (HepG2) cells, was utilized for the duration of the quantitative high-throughput screens. The HepG2-CYP2B6-hCAR cells were dispensed at 2500 cells/4 uL/well in 1536-well white solid bottom plates using a Multidrop Combi. After the assay plates were incubated at 37 C/5% CO2 for 4 hrs, 23 nL of compounds at 15 concentrations (from 5-48 columns) or positive control (from 1 to 4 columns) were transferred to the assay plates using a Pintool station. One uL of PK11195 (final concentration = 0.75 uM) was added, using a Flying Reagent Dispenser, inside each well. After a 23 hr incubation period at 37 C/5% CO2, 1 uL of CellTiter-Fluor reagent was added into each well of the assay plates using a Flying Reagent Dispenser. The fluorescence intensity in the plates was then measured using a ViewLux plate reader.
For the compound `Cc1cc(C)n(CO)n1`, the Potency result is “inactive”.

For `C1CCN(CN2CCCCC2)CC1`, the Potency result is “inactive”.

Consider `O=S(=O)(O)c1cc(Cl)c(Cl)cc1Cl`, for which the Potency result is “inactive”.

For the compound `O=C(OCCOCCOCCOC(=O)c1ccccc1)c1ccccc1`, the Potency entry was “inactive”.

Regarding `O=C1c2ccccc2C(=O)c2c1ccc(O)c2O`, the Potency entry was “inactive”.

For the compound `CO[C@@H]1COCC[C@@H]1N[C@@H]1CC[C@@](C(=O)N2CCc3ncc(C(F)(F)F)cc3C2)(C(C)C)C1`, the Potency result was “inactive”.

`O=C(OC1C[C@H]2CC[C@@H](C1)[N+]21CCCC1)C(O)(c1ccccc1)c1ccccc1` (stereo not given in full): the Potency entry is “inactive”.

On to `O=Cc1ccc([N+](=O)[O-])cc1`, for which the Potency result is “inactive”.

On to `CC(=O)OCC(=O)[C@@]1(O)CC[C@H]2[C@@H]3CCC4=CC(=O)C=C[C@]4(C)[C@@]3(F)[C@@H](O)C[C@@]21C`, for which the Potency entry is “inactive”.

Take `CC(C)CCCCCOC(=O)CS`: the Potency result is “inactive”.

For `Cc1ccc2ccccc2c1[N+](=O)[O-]`, the Potency result was “inactive”.

For the compound `c1ccc(CCNc2nc(-c3ccccc3)cs2)cc1`, the Potency result was “inactive”.

As for `CCCc1nc(C)c2c(=O)[nH]c(-c3cc(S(=O)(=O)N4CCN(CC)CC4)ccc3OCC)nn12`, the Potency entry is “inactive”.

Turning to `C/C=C1\[C@H]2C=C(C)C[C@]1(N)c1ccc(=O)[nH]c1C2`, the Potency entry was “inactive”.

Regarding `CCCCCCCCCCCCSCCOCCO`, the Potency result is “inactive”.

Regarding `CCc1cnc(C(=O)O)c(C(=O)O)c1`, the Potency result was “inactive”.

As for `CCCCCO`, the Potency result was “inactive”.

As to `O=C(Nc1ccc2c(c1)Cc1ccccc1-2)C(F)(F)F`, the Potency result was “inactive”.

As for `O=C(O)c1ccc2cc(O)ccc2c1`, the Potency result is “inactive”.

For the compound `S=c1[nH][nH]c(=S)s1`, the Potency result was “inactive”.

As for `CC(O)C(C)O` (stereo not given), the Potency result is “inactive”.

On to `c1ccc(-c2ccc(-c3ccccc3)cc2)cc1`, for which the viability change, negative = cytotoxic is 4.23% [at 19 µM].

Consider `CCOCCn1c(N2CCCN(C)CC2)nc2ccccc21`, for which the Potency entry is “inactive”.

`O=C(N[C@@H](Cc1ccccc1)[C@@H](O)C(=O)N1C[C@@H](O)[C@@H](O)C1)c1cc2cc(Cl)ccc2[nH]1`: the Potency entry was “inactive”.

For `OCC(O)c1ccccc1` (stereo not given), the Potency result was “inactive”.

As to `NC(=O)c1ccccc1C(N)=O`, the Potency result was “inactive”.

Take `CC(C)(C(=O)O)c1ccc(C(O)CCCN2CCC(C(O)(c3ccccc3)c3ccccc3)CC2)cc1` (stereo not given): the Potency result was “inactive”.

In the case of `CCCCCCCCNC`, the Potency entry is “inactive”.

With `CCCC1CCOC(C)S1` (stereo not given), the Potency entry was “inactive”.

On to `CCCC(=O)OCc1ccccc1`, for which the Potency result was “inactive”.

For `C=CC(C)(O)CC/C=C(/C)CCC=C(C)C` (stereo not given), the Potency result is “inactive”.

In the case of `C[Si](C)(C)O[Si](C)(C)O[Si](C)(C)C`, the Potency entry is “inactive”.

With `CC(C)(C)NCC(O)COc1ccc(NC(=O)NC2CCCCC2)cc1` (stereo not given), the Potency result was “inactive”.

For the compound `O=C1OC(=O)C2CC=CCC12` (stereo not given), the Potency entry is “inactive”.

In the case of `Nc1cccc2c(=O)[nH][nH]c(=O)c12`, the Potency result is “inactive”.

As to `CC(C)(C)N`, the Potency result was “inactive”.

As for `CC(C)NC(=O)c1ccccc1N`, the Potency entry was “inactive”.

With `C/C(=C\C(C)CC(C)CC(C)C)C1CC(=O)OC1=O` (stereo not given), the Potency result was “inactive”.

Turning to `CCCCCC1CCC(=O)O1` (stereo not given), the Potency entry is “inactive”.

Regarding `CC(=O)S[C@H](C(=O)N[C@H]1Cc2ccccc2[C@H]2CCC[C@@H](C(=O)O)N2C1=O)C(C)C`, the Potency result was “inactive”.
